Source: PubChem (National Center for Advancing Translational Sciences (NCATS))
MARV entry inh: qHTS for inhibitors of binding or entry into cells for Marburg Virus; Marburg virus pseudotyped entry inhibition, cell reporter; Potency, µM (doses to about 37.8 µM), inactives show top-dose activity change, negative = inhibition, hits mostly inhibitors; 300,000 tested, 1.8% active; AID 540276, 2011; calls by dose curve; tested in HEK293 cells; also: potency is read from the fitted curve at half-maximal effect; % is scaled to controls: 0 for no effect and ±100 for the full control effect
Shiga inhibitor: A qHTS for Small Molecule Inhibitors of Shiga Toxin; 290,000 tested, 9.2% active; inhibition, % at 38.7 µM; Vero cells, Shiga toxin protein synthesis inhibition reporter; in the data active = inhibition mostly above about 28%, no sharp cut-off; inactive = mostly below about 43%; also: 0% is about no effect
CHX counter: Cycloheximide Counterscreen for Small Molecule Inhibitors of Shiga Toxin. cell reporter, cycloheximide protein synthesis inhibition counterscreen. 300,000 tested, 12% active. AID 2314, 2010. max response, %; in the data active = max response mostly above about 13%, no sharp cut-off; inactive = mostly below about 14%; also: read at 38.3 µM for the half of the compounds with a filed dose; 0% is about no effect
AMA1 RON2 block: qHTS for Inhibitors of AMA1-RON; Towards Development of Antimalarial Drug Lead: Primary Screen; Plasmodium falciparum AMA1 (3D7) - RON2 peptide interaction; AlphaScreen AMA1-biotinylated RON2 peptide binding; Potency, µM (series often up to 58.2 µM), for inactives: top-dose activity change, negative = inhibition, hits mostly inhibitors; 360,000 tested, 0.2% active; AID 720542, 2013; active = well fitted inhibition curve with a large enough effect; inconclusive = small, poorly fitted or top-dose-only effect; inactive = no such curve, though single readings can be large or run the other way;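 also: potency is read from the fitted curve at half-maximal effect; 0% = vehicle wells and -100% = peptide control; nearly all actives have a fitted effect of over 45% in size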
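AMA1 (3D7) with his tag at 25 nM final met compounds first, then biotinylated RON2 peptide at 25 nM; detection used donor plus acceptor beads, 10 µg/mL apiece, read by AlphaScreen after 30 min at room temperature.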
Lassa entry inh: qHTS for Inhibitors of binding or entry into cells for Lassa Virus | Lassa virus pseudotype entry inhibition, cell reporter | Potency, µM (doses to about 37.9 µM), for the others: at the highest dose activity change, negative = inhibition, actives largely listed as inhibitors | 300,000 tested, 1.2% active; calls by dose curve; tested in HEK293 cells; also: potency is read from the fitted curve at half-maximal effect; % is scaled to controls: 0 for no effect and ±100 for the full control effect; nearly all actives have a fitted effect of over 50% in size
Starred values were filed as active, the others as inactive; ? = inconclusive; · = no result given; + = active, no number; [ ] = another dose, or the depositor's remark. The entries come from a sample that favours hits as a whole.

SMILES | MARV entry inh | Shiga inhibitor | CHX counter | AMA1 RON2 block | Lassa entry inh
O=C1c2ccccc2C(=O)N1CC(O)Cn1nnc2ccccc21 (stereo unspecified) | 8.8% | -3.9 | -1.4 | -3.8% | -12.7%
O=C(CSc1nnc(CNc2ccc(F)cc2)o1)c1ccccc1 | 14.8%[46.1 µM] | 32.5 | 21.5* | -22.6% | 7.9%
Oc1ccc(NC(=S)N=Nc2c(O)[nH]c3ccccc23)cc1 | ? | 50.9* | 19.7 | 35.4% | ?
CCCc1nnc(N2C(=O)c3oc4ccc(F)cc4c(=O)c3C2c2ccc(C(=O)OC)cc2)s1 (stereo unspecified) | -4.5%[46.1 µM] | · | · | · | 25.3%[46.1 µM]
CCS(=O)(=O)N1Cc2ccccc2CC1C(=O)Nc1ccc(NC(C)=O)cc1 (stereo unspecified) | -12.7% | 2.3 | -1.2 | 15.7% | 28.5%
O=c1c2c3c(sc2nc2n1CCCC2)CCCCC3 | ? | 51.0 | 43.8* | -3.7% | 7.5%
O=C(Nc1nnc(-c2ccccc2)o1)NC1CCCCC1 | -26.5% | 19.4 | 13.1 | 50.8% | -17.6%
CCN(Cc1ccccc1)C(=O)CCCOc1ccccc1 | -0.4% | 76.6* | 25.7* | 13.6% | 12.7%
CN(C)c1ccc(C(C(=O)NC2CCCC2)N(C(=O)c2csnn2)C2CC2)cc1 (stereo unspecified) | ? | -6.9 | -6.7 | -1.2% | ?
CCOC(=O)C1(C)CCN1C(=O)c1ccccc1C(F)(F)F (stereo unspecified) | · | · | · | 0.7% | ·
O=C(Cc1ccc(Cl)cc1)Nc1ccccn1 | · | 24.3 | 35.6* | -8.9% | ·
Cc1ccc(C)c(Nc2ccc(C(=O)NCCc3ccccc3)cn2)c1 | 23.3% | 14.1 | 21.9* | 1.7%[2.32 µM] | 3.3%
CC(C)(C)NC(=O)CCc1nnc(Cc2c[nH]c3ccccc23)o1 | · | 20.5 | 12.1* | 0.5% | ·
COc1ccc(NC(=S)N=Nc2c(O)[nH]c3ccccc23)cc1 | · | 20.7 | 3.0 | 74.2% | ·
CC(CC(=O)N1CCN(S(=O)(=O)c2ccc(Cl)cc2)CC1)n1cncn1 (stereo unspecified) | 15.5%[46.1 µM] | -9.7 | -2.2 | 9.9% | ·
COc1ccc(OC)c(CNC(=O)C2CCC(=O)N(CCCN3CCCC3=O)C2)c1 (stereo unspecified) | -13.6% | -5.0 | -0.3 | 7.5% | 0.9%
COCC(=O)Nc1ccc2c(c1)OCC(=O)N2Cc1ccc(C)cc1 | · | 22.1 | 12.0* | 5.5% | ·
Cc1cccc(NC(=O)NC(C)C(c2ccccc2)N2CCN(C)CC2)c1 (stereo unspecified) | 7.0% | -1.0 | 1.8 | 2.6% | ?
O=S(=O)(/N=C/c1c(O)ccc2ccccc12)c1ccccc1 | ? | 18.2 | 11.1* | -11.4% | 9.2%
O=C(Cc1ccccc1)Nc1ccc(C(=O)O)cc1 | -2.7% | 15.7 | 5.7 | -0.3% | -19.9%[14.3 µM]
O=C(CCC1COc2ccccc2O1)NCC1COc2ccccc2O1 (stereo unspecified) | 10.3% | 2.9 | 1.2 | -3.9% | 11.4%
O=C(NCCC1=CCCCC1)c1ccc(Br)o1 | ? | 84.5* | 28.4* | -0.3% | -5.2%
CCOc1cc(NC(=O)C2CC2)c(OCC)cc1NC(=O)c1ccccc1OCC | 10µM* | -6.7 | -4.2 | -20.7% | ?
CC1=C(C(=O)Nc2ccccc2C)C(c2ccccn2)n2nc(SCc3ccccc3F)nc2N1 (stereo unspecified) | 21.0%[46.1 µM] | · | · | · | -1.3%[46.1 µM]
NC(=NCc1ccco1)NC(=O)c1ccc(Cl)cc1 | 5.1%[46.1 µM] | 76.2* | 25.5* | 3.8% | 14.7%
SMILES | MARV entry inh | Shiga inhibitor | CHX counter | AMA1 RON2 block | Lassa entry inh
Cc1c(C(=O)N(C)C)sc2c1c(=O)n(-c1ccc(Cl)cc1)c(=O)n2CC(=O)C(C)(C)C | · | · | · | · | 21.8%[46.1 µM]
CC(CNC(=O)CCc1nnc(CCC2CCCCC2)o1)c1ccccc1 (stereo unspecified) | ? | 38.2 | 20.8* | 4.4% | ?
COc1cc(C(=O)Nc2ccc3ccccc3c2)cc(OC)c1OC | 1.41µM* | 25.7 | 13.7* | -7.8% | -11.3%[46.1 µM]
CC(=O)n1nc(-c2ccc(C)cc2)nc1NCc1ccco1 | 16.9%[46.1 µM] | 100.6* | 63.1* | 4.3% | -22.6%
CCOc1ccc2cc(C(=O)c3ccccc3)c(=O)oc2c1 | ? | + | 33.3* | -10.2% | ?
N#Cc1nc(-c2cccc3ccccc23)oc1NCCN1CCCCC1 | ? | 32.3 | 18.8 | -6.4% | -8.1%
O=C(N/N=C/C(Br)=C\c1ccccc1)c1ccc2nc[nH]c2c1 | ? | 46.0 | 19.1* | 13.2% | -22.6%
Cc1ccc(CNC(=O)CSc2nc3ccccc3[nH]2)cc1 | · | 13.8 | 14.6* | 19.3% | ·
COc1ccc(-c2cc(C(F)F)n3ncc(C(=O)Nc4c(C)n(C)n(-c5ccccc5)c4=O)c3n2)cc1 | 33.7%[46.1 µM] | -9.7 | -2.1 | -5.8% | 24.1%
CCCCCOc1ccc(Cl)cc1CN1CCOCC1 | 29.7% | 46.8 | 24.0* | ? | 0.2%
CCN1CCN(c2nc3c(C)cccn3c(=O)c2C=C(C#N)C#N)CC1 | · | 5.7 | 7.7 | 2.6% | ·
COC(=O)c1cccc(NC(=O)NC(=O)c2ccccc2Cl)c1 | ? | 34.7 | 10.4 | 0.7% | ?
COC(=O)c1sc2ncccc2c1OCc1ccccc1Cl | -0.8% | -13.3 | -1.7 | 5.9% | -12.0%
CC(/C=C/C(=O)NO)=C\[C@@H](C)C(=O)c1ccc(N(C)C)cc1 | · | 28.4 | -3.8 | · | ·
CC(=O)N1CCN(c2ccc(NC(=O)c3cc(Cl)ccc3Cl)cc2)CC1 | · | · | -3.0 | -7.0% | ·
O=C(CCCCn1c(=O)c2ccccc2n(Cc2ccccc2Cl)c1=O)NCCc1ccccc1 | 2.4%[46.1 µM] | · | · | · | 14.0%[46.1 µM]
O=C(O)CCCC1(C(=O)O)CCCC1 | ? | · | · | -5.7% | 0.0%[46.1 µM]
CC(=O)OCC(=O)Nc1ccc(SC(F)F)cc1 | ? | -6.0 | 8.5 | -5.9% | 1.4%[46.1 µM]
O=C(Nc1ccc2c(c1)nc1n2CCSC1)c1ccccc1 | ? | 43.4* | 40.3* | 26.5% | ?
CC(C)C[C@H](CO)Nc1nc(Nc2cccc(Cl)c2)c2ncn(C(C)C)c2n1 | · | 42.2* | 23.2* | -13.5% | ·
O=[N+]([O-])c1ccc(O)c(C=Nc2ccc3c(c2)OCO3)c1 | 7.3%[46.1 µM] | 16.1* | 23.6* | -6.1% | -9.3%
Cc1ccccc1NC(=O)C(C)SCc1ccccc1 (stereo unspecified) | -1.8%[46.1 µM] | 36.4 | 4.6 | 7.1% | ?
NS(=O)(=O)c1ccc(NC(=O)CSc2nnc(NC3CC3)s2)cc1 | 10.2% | · | · | -1.5% | 0.5%[46.1 µM]
Cc1cccc(NC(=O)C2CCN(C(=O)[C@@H]3Cc4ccccc4CN3)CC2)c1 | · | 15.5 | 24.2 | -3.3% | ·
Cc1ccc(OCc2ccc(C(=O)O)o2)cc1C | · | 69.3* | 71.5* | 5.9% | ·
CCCOC(=O)Nc1nc2ccccc2o1 | 5.8% | 143.6* | 25.9* | 12.9% | -29.3%
CSc1nnc2sc3cc(C)ccc3n12 | · | · | · | 0.0% | ·
Cc1csc(NC(=O)c2cc3c(s2)-c2ccccc2OC3)n1 | ? | + | 58.6* | 15.3% | 14.8%
O=C(Nc1cccnc1)c1ccc(Cl)c(S(=O)(=O)N2CCOCC2)c1 | 2.8% | -8.2 | -5.2 | 23.8% | 1.5%
